Measurements taken from the supplement of paper PMC10646978.
± gives the standard deviation.

Tests used:
Conditions in all cases: modulator concentration 10 µM
[1] = tested on: RAW-Dual (murine macrophage reporter line); test: NF-kB reporter (SEAP) activity fold change vs agonist alone; higher = enhanced NF-kB activity
Method in brief: (§1)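 RAW-Dual murine macrophage reporter cells were plated at 50 000 per well in 384-well plates, pin-transferred compound to 10 μM final, and pre-incubated for 1 hour at 37 °C before a PRR agonist was added and the cells incubated overnight. NF-κB activity was read from supernatant SEAP with QUANTI-Blue at 620 nm absorbance, and IRF activity from Lucia luciferase with QUANTI-Luc by luminescence. Each signal was expressed as fold change by dividing by the mean agonist-only control on the same plate. Two replicate plates were averaged, with errors obtained by propagation.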

[2] = tested on: RAW-Dual (murine macrophage reporter line); test: IRF reporter (Lucia luciferase) activity fold change vs agonist alone; higher = enhanced IRF activity
Method in brief: as §1

[3] = tested on: RAW-Dual (murine macrophage reporter line); test: viability score (confluency relative to resting cells, overnight) (fraction); higher = more viable, active = viable (0.7 or more)
Method in brief: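 RAW-Dual macrophages in 384-well plates were treated overnight with compound at 10 μM final. IncuCyte imaging recorded confluency, and IncuCyte software built two confluency masks across every imaged well. The viability score expresses confluency relative to resting cells and was judged against a cutoff, which a compound met only if both masks exceeded 70% of resting cells.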

[4] = agonist: CpG ODN 1826 0.5 ug/mL

Row | SMILES | NF-kB reporter [1, 4] | NF-kB reporter ([1]; agonist: LPS 0.1 ug/mL) | NF-kB reporter ([1]; agonist: MPLA […]) | IRF reporter ([2]; agonist: 3'3'-cGAMP 10 ug/mL) | IRF reporter ([2]; agonist: LPS 0.1 ug/mL) | IRF reporter ([2]; agonist: MPLA […]) | viability score [3]
1 | CSc1nc2cc(Oc3cccc(Cl)c3Cl)c(Cl)cc2[nH]1 | 0.416 ± 0.14 | 0.771 ± 0.084 | 0.63 ± 0.037 | 0.831 ± 0.025 | 1.41 ± 0.26 | 1.34 ± 0.21 | 0.921 (active)
2 | CCc1c(C)nc(-n2nc(C)cc2NC(=O)CSCc2ccccc2)[nH]c1=O | 0.901 ± 0.056 | 0.603 ± 0.082 | 0.885 ± 0.038 | 0.973 ± 0.065 | 1.22 ± 0.078 | 1.07 ± 0.099 | 1.02 (active)
3 | O=C(O)CCCNc1c(C(=O)Nc2ccc(Cl)cc2)cc([N+](=O)[O-])cc1[N+](=O)[O-] | 0.817 ± 0.065 | 0.813 ± 0.057 | 0.942 ± 0.049 | 0.629 ± 0.022 | 1.11 ± 0.12 | 1.42 ± 0.24 | 0.511 (inactive)
4 | OCC(O)CN1CCN(c2ccccc2)CC1 (configuration not stated) | 1.06 ± 0.091 | 1.03 ± 0.12 | 1.02 ± 0.039 | 1.03 ± 0.064 | 0.991 ± 0.11 | 0.982 ± 0.17 | 0.996 (active)
5 | OCCOCCN1CCN(C(c2ccccc2)c2ccc(Cl)cc2)CC1 (configuration not stated) [Prestw-133] | 1.07 ± 0.083 | 0.934 ± 0.071 | 1.07 ± 0.11 | 0.763 ± 0.024 | 1 ± 0.14 | 1.01 ± 0.21 | 1.04 (active)
6 | COc1ccc(-c2csc(NC(=O)CCc3ccccc3)c2C(=O)O)cc1 | 0.697 ± 0.1 | 0.809 ± 0.072 | 1.04 ± 0.15 | 0.957 ± 0.046 | 1.51 ± 0.12 | 1.63 ± 0.14 | 1.02 (active)
7 | COC(=O)C1=CN(CC2CCCO2)C=C(C(=O)OC)C1c1ccccc1Cl (configuration not stated) | 1.67 ± 0.13 | 1.21 ± 0.069 | 2.32 ± 0.14 | 0.796 ± 0.051 | 0.845 ± 0.066 | 0.686 ± 0.043 | 0.982 (active)
8 | O=C1C2C3C=CC(C4CC34)C2C(=O)N1N=Cc1ccc(-c2ccc(Cl)cc2)o1 (configuration not stated) | 1.01 ± 0.14 | 1.04 ± 0.074 | 0.924 ± 0.068 | 0.968 ± 0.034 | 1.56 ± 0.26 | 1.15 ± 0.1 | 1.01 (active)
9 | Cl.O=C(c1ccc(OCCN2CCCCC2)cc1)c1c(-c2ccc(O)cc2)sc2cc(O)ccc12 | 0.106 ± 0.015 | 1.14 ± 0.27 | 2.12 ± 0.12 | 0.55 ± 0.023 | 0.901 ± 0.24 | 1.5 ± 0.18 | 0.254 (inactive)
10 | Cc1ccc(Sc2ccccc2N2CCNCC2)c(C)c1 | 0.415 ± 0.1 | 1.22 ± 0.065 | 2.11 ± 0.33 | 0.462 ± 0.015 | 2.25 ± 0.3 | 2.42 ± 0.23 | 0.622 (inactive)
11 | Fc1ccccc1C=NNc1nc(-c2ccccc2)cc(-c2ccccc2)n1 | 1.03 ± 0.25 | 1.19 ± 0.094 | 1.05 ± 0.17 | 1.01 ± 0.028 | 1.14 ± 0.15 | 1.51 ± 0.37 | 1 (active)
12 | COC(=O)C1=CN(C2CC2)C=C(C(=O)OC)C1c1ccccc1Cl | 1.12 ± 0.1 | 0.722 ± 0.07 | 1.1 ± 0.052 | 0.945 ± 0.11 | 0.905 ± 0.039 | 1.06 ± 0.17 | 1 (active)
13 | Cc1ccc(Nc2nc(N3CCOCC3)nc(N3CCN(c4ccccc4)CC3)n2)cc1 | 0.454 ± 0.029 | 1.05 ± 0.084 | 1.98 ± 0.059 | 0.711 ± 0.027 | 1.4 ± 0.067 | 1.9 ± 0.18 | 0.996 (active)
14 | COC(CNS(=O)(=O)Cc1ccccc1)c1ccc(Cl)s1 (configuration not stated) | 0.959 ± 0.056 | 1.02 ± 0.084 | 0.922 ± 0.052 | 1.24 ± 0.1 | 1.12 ± 0.071 | 1.16 ± 0.35 | 0.639 (inactive)
15 | COc1ccc(N2CC(NC(=O)Nc3cccc(Cl)c3C)CC2=O)cc1OC (configuration not stated) | 0.89 ± 0.064 | 1 ± 0.085 | 1.01 ± 0.061 | 0.977 ± 0.074 | 1.1 ± 0.21 | 1.15 ± 0.45 | 0.973 (active)
16 | N#Cc1ccc(C(=O)Nc2nc(-c3cccs3)c(C(=O)C(F)(F)F)s2)cc1 | 0.789 ± 0.091 | 1.06 ± 0.13 | 1.09 ± 0.17 | 0.958 ± 0.03 | 1.36 ± 0.21 | 1.54 ± 0.27 | 1.03 (active)
17 | Cc1ccc(CNC(=O)C(=O)NC2CCCCC2)cc1 | 1 ± 0.094 | 0.956 ± 0.11 | 0.963 ± 0.091 | 0.97 ± 0.025 | 1.46 ± 0.2 | 1.11 ± 0.21 | 1.01 (active)
18 | CS(=O)(=O)N(CC(=O)N1CCCCCC1)c1ccc(Cl)c(C(F)(F)F)c1 | 0.958 ± 0.11 | 1.21 ± 0.081 | 0.958 ± 0.036 | 0.974 ± 0.12 | 1.13 ± 0.15 | 1.15 ± 0.24 | 1 (active)
19 | O=[N+]([O-])c1ccc(CSc2nc3ccccc3[nH]2)cc1 | 0.971 ± 0.076 | 0.87 ± 0.048 | 1.01 ± 0.024 | 0.834 ± 0.048 | 1.02 ± 0.13 | 1.12 ± 0.11 | 0.995 (active)
20 | O=C(Cn1c(C(F)(F)F)nc2ccccc21)c1ccc(OC(F)F)cc1 | 0.916 ± 0.086 | 1.07 ± 0.084 | 0.884 ± 0.062 | 1.06 ± 0.061 | 1.3 ± 0.15 | 1.02 ± 0.072 | 1.01 (active)
21 | Cc1c(C#N)sc2nc(-c3ccccc3)nc(N=CN(C)C)c12 | 1.01 ± 0.086 | 1.05 ± 0.095 | 0.952 ± 0.027 | 0.94 ± 0.056 | 0.971 ± 0.078 | 1.03 ± 0.18 | 1 (active)
22 | CN(C)C1C(O)=C(C(N)=O)C(=O)C2(O)C(O)=C3C(=O)c4c(O)ccc(Cl)c4C(O)C3CC12.Cl (configuration not stated) | 1.37 ± 0.35 | 1.1 ± 0.067 | 1.01 ± 0.067 | 0.894 ± 0.038 | 1.19 ± 0.14 | 1.08 ± 0.15 | 0.991 (active)
23 | S=c1n(CN2CCOCC2)nc(-c2ccccc2Cl)n1-c1ccccc1 | 1.06 ± 0.059 | 0.985 ± 0.067 | 0.947 ± 0.074 | 0.944 ± 0.047 | 1.32 ± 0.18 | 1.16 ± 0.13 | 0.993 (active)
24 | CC(=O)c1cccc(NC(=O)CSc2nnc3c4ccccc4n(C)c3n2)c1 | 0.817 ± 0.063 | 0.835 ± 0.069 | 0.994 ± 0.091 | 0.904 ± 0.042 | 1.27 ± 0.11 | 1.41 ± 0.21 | 1.01 (active)
25 | O=C(O)CCC(=O)c1ccc(-c2ccccc2)cc1 | 0.806 ± 0.11 | 0.842 ± 0.1 | 0.87 ± 0.07 | 0.931 ± 0.049 | 0.984 ± 0.087 | 0.999 ± 0.078 | 0.986 (active)
26 | COc1cc(Nc2ncc(F)c(Nc3ccc4c(n3)N(COP(=O)(O)O)C(=O)C(C)(C)O4)n2)cc(OC)c1OC | 0.724 ± 0.063 | 0.825 ± 0.072 | 1.12 ± 0.1 | 0.869 ± 0.098 | 1.18 ± 0.22 | 1.25 ± 0.35 | 0.931 (active)
